Experimental findings from PubChem BioAssay (NCATS) are described below.

Results filed as inconclusive are left out. Active and inactive are the calls of the source. Calls follow the shape of the dose curve; as a rule, active = well fitted inhibition curve with a large enough effect; inconclusive = small, poorly fitted or top-dose-only effect; inactive = flat fitted curve, though single readings scatter.
% is scaled to controls: 0 for no effect and ±100 for the full control effect.

Calcium and integrin-binding protein 1 (Homo sapiens), sequence (Q99828 whole entry, looked up): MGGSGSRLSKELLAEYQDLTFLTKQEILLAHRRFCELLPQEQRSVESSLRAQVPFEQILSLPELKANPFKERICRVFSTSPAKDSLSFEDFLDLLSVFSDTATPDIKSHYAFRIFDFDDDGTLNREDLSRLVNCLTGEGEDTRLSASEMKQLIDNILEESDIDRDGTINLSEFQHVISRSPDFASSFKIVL

This experiment has as its target Calcium and integrin-binding protein 1 (Homo sapiens) (UniProt Q99828). In words: Primary qHTS for Identification of Calcium Integrin Binding Protein 1 (CIB1) Competitor (AID 1508620). Also: top concentration of the series differs between compounds. To be noted: CIB1-GST / FITC-alphaIIb peptide fluorescence polarization; series mostly up to 114 µM; activity change, negative = inhibition: at the top concentration. The gist of the method:
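Fluorescence polarization competition: GST-tagged CIB1 (1 uM final) preincubated with compound 15 min at room temperature, then FITC-labelled alphaIIb peptide (100 nM final) added. After 15 min at room temperature, polarization read at Ex 480/Em 540.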
Turning to `CC(C)n1cnc2c(Nc3cccc(Cl)c3)nc(NCCO)nc21`, the “activity change, negative = inhibition” value is -3.46% (inactive).

Regarding `O=C(CC1NCCC[C@H]1O)Cn1cnc2cc(Br)c(Cl)cc2c1=O` (stereo not given in full), the “activity change, negative = inhibition” value is 1.76% (inactive).

Consider `Cc1c(C(=O)NCCCO)cnn1-c1nc(-c2cccc(C(F)(F)F)c2)cs1`, for which the “activity change, negative = inhibition” value is 2.48% (inactive).

Turning to `COc1cccc(NC[C@@H](O)Cn2c3ccc(Br)cc3c3cc(Br)ccc32)c1`, the “activity change, negative = inhibition” value is -0.754% (inactive).

Take `C[C@@H](O[C@H]1OCCN(Cc2n[nH]nc2CN(C)C)[C@H]1c1ccc(F)cc1)c1cc(C(F)(F)F)cc(C(F)(F)F)c1`: the “activity change, negative = inhibition” value was -4.54% (inactive).

`CC[C@H](C)[C@H]1O[C@]2(CC[C@@H]1C)C[C@@H]1C[C@@H](C/C=C(\C)[C@@H](O[C@H]3C[C@H](OC)[C@@H](O[C@H]4C[C@H](OC)[C@@H](O)[C@H](C)O4)[C@H](C)O3)[C@@H](C)/C=C/C=C3\CO[C@@H]4[C@H](O)C(C)=C[C@@H](C(=O)O1)[C@]34O)O2`: the “activity change, negative = inhibition” value was 4.05% (inactive).

On to `CCC(=O)Nc1cccc(Oc2nc(Nc3ccc(N4CCN(C)CC4)cc3OC)ncc2Cl)c1`, for which the “activity change, negative = inhibition” value is -20.1% (inactive).

On to `COc1cc2nc(-c3cc(F)ccc3O)nc(N[C@@H]3CNC[C@H]3C(C)(C)O)c2cc1OC`, for which the “activity change, negative = inhibition” value is -10.1% (inactive).

On to `Cc1cc(CN)cc(C)c1NC(=O)c1ccc(-c2cc(Cl)ccc2Cl)o1`, for which the “activity change, negative = inhibition” value is -10.9% (inactive).

Take `c1ccc(-c2cnc(Nc3ccc(OCCN4CCCC4)cc3)s2)cc1`: the “activity change, negative = inhibition” value is -2.4% (inactive).

In the case of `C=C1C(=O)O[C@@H]2/C=C(/C)CC3C=C(C[C@H](OC(=O)/C(C)=C\C)[C@@H]12)C(=O)O3` (stereo not given in full), the “activity change, negative = inhibition” value is -16.2% [at 57.7 µM] (inactive).

For the compound `CC1(C)SC2C(NC(=O)[C@H](NC(=O)N3CCNC3=O)c3ccccc3)C(=O)N2C1C(=O)O` (stereo not given in full), the “activity change, negative = inhibition” value was -2.01% (inactive).

In the case of `CC1(C)SC2C(NC(=O)[C@H](C(=O)O)c3ccsc3)C(=O)N2C1C(=O)O` (stereo not given in full), the “activity change, negative = inhibition” value is -4.23% (inactive).

As for `COc1ccc(-c2nc(-c3cc(C(F)(F)F)cc(C(F)(F)F)c3)n(Cc3ccc(C(N)=O)cc3)c2-c2ccc(OC)cc2)cc1`, the “activity change, negative = inhibition” value is -3.44% (inactive).

For the compound `Fc1ccccc1CNCc1ccc(-c2ccnc3[nH]ccc23)cc1`, the “activity change, negative = inhibition” value is 4.66% (inactive).

For `CCCCc1nc(C)c(CC(=S)N(C)C)c(=O)n1Cc1ccc(-c2ccccc2-c2nn[nH]n2)cc1`, the “activity change, negative = inhibition” value was 5.94% (inactive).

As for `CO[C@@H]1[C@@H](O[C@H]2O[C@@H](C)[C@H](O[C@@H]3C[C@](C)(O)[C@H](O)[C@@H](C)O3)[C@@H](N(C)C)[C@@H]2O)[C@@H](CC=O)C[C@@H](C)[C@@H](O[C@H]2CC[C@H](N(C)C)[C@H](C)O2)/C=C/C=C/C[C@@H](C)OC(=O)C[C@H]1O`, the “activity change, negative = inhibition” value is -4.02% (inactive).

Regarding `CNc1nc(-c2ccc3c(N)n[nH]c3c2)cc(N2CC(C(=O)NC3CCCCC3)CCC2C)n1` (stereo not given), the “activity change, negative = inhibition” value is 1.92% (inactive).

For `CNc1cc(OC)c(C(=O)N[C@@H]2CCN(Cc3ccccc3)[C@@H]2C)cc1Cl`, the “activity change, negative = inhibition” value was 1.01% (inactive).

Turning to `CCOC(=O)CCC(=O)O[C@H]1[C@H](O[C@@H]2[C@@H](C)[C@H](O[C@H]3C[C@@](C)(OC)[C@@H](O)[C@H](C)O3)[C@@H](C)C(=O)O[C@H](CC)[C@@](C)(O)[C@H](O)[C@@H](C)C(=O)[C@H](C)CC2(C)O)O[C@H](C)C[C@@H]1N(C)C` (stereo not given in full), the “activity change, negative = inhibition” value was -5.45% (inactive).

`COc1cc(-c2cc(-c3cccc(O)c3)cnc2N)cc(OC)c1OC`: the “activity change, negative = inhibition” value is 3.43% (inactive).

Turning to `C=C1C(=O)O[C@@H]2C[C@@H](C)[C@]34C[C@]5(C(=O)O[C@H]6CC(C)=C([C@H](C)CCCO)[C@H](OC(=O)C(C)CC)[C@H]65)[C@@H](C(C)=C3C[C@@H]12)[C@H]4OC(C)=O` (stereo not given in full), the “activity change, negative = inhibition” value is 0.801% [at 30.2 µM] (inactive).

With `CC(=O)Nc1ccc(C(=O)Nc2ccccc2N)cc1`, the “activity change, negative = inhibition” value is -0.64% [at 57.7 µM] (inactive).

Regarding `C[C@H](NC(=O)C(C)(C)Oc1ccc(C(F)(F)F)cn1)[C@@H](Cc1ccc(Cl)cc1)c1cccc(C#N)c1`, the “activity change, negative = inhibition” value was 4.04% (inactive).

`CN(C)CC(=O)Nc1ccc2[nH]c(=O)c3ccccc3c2c1`: the “activity change, negative = inhibition” value was -1.95% (inactive).

As to `CC(CCC1(O)OC2CC3C4CC=C5CC(O[C@@H]6O[C@H](CO)[C@@H](O[C@@H]7O[C@H](CO)[C@@H](O)[C@H](O)[C@H]7O)[C@H](O)[C@H]6O[C@@H]6O[C@@H](C)[C@H](O)[C@@H](O)[C@H]6O)CCC5(C)C4CCC3(C)C2C1C)CO[C@@H]1O[C@H](CO)[C@@H](O)[C@H](O)[C@H]1O` (stereo not given in full), the “activity change, negative = inhibition” value was 4.86% [at 30.2 µM] (inactive).

As to `C[C@@H](CN1CCC(n2c(=O)[nH]c3cc(Cl)ccc32)CC1)NC(=O)c1ccc2ccccc2c1`, the “activity change, negative = inhibition” value was 7.22% (inactive).

For the compound `CC(C)c1ccc(NC(=O)C(c2ccccc2)N(C)C(=O)Cc2c[nH]c3ccccc23)cc1` (stereo not given), the “activity change, negative = inhibition” value was 0.808% (inactive).

As to `CCCCc1nc(Cl)c(CO)n1Cc1ccc(-c2ccccc2-c2nnn[nH]2)cc1`, the “activity change, negative = inhibition” value was -8.41% (inactive).

As to `COc1ccc2c(c1)CN(C(=O)CCN1CCC(Cc3ccccc3)CC1)CCS2`, the “activity change, negative = inhibition” value was -9.56% [at 57.7 µM] (inactive).
